Results taken from PubChem BioAssay (Tox21).
Unmarked numbers belong to inactive results. Calls come from the whole dose curve; as a rule, active = well fitted curve in the direction sought with a large enough effect in the repeat runs; inconclusive = weak or mixed curves; inactive = flat fitted curve, though single readings scatter.

assay: qHTS assay to test for compound auto fluorescence at 535 nm (green) in HEK293 cell free culture (AID 720682); conditions: cell-free medium, green autofluorescence 485/535 nm, stronger effect = higher value; series mostly up to 91.3 µM; activity change: at the top concentration
Outline: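 Measurement is a direct plate read of green fluorescence (485 nm in, 535 nm out) after compound addition to serum-supplemented DMEM lacking cells, with fluorescein used to express intensities.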
% is set by controls: 0 for no effect and ±100 for the full control effect.

Compared with `C=C(C)C(=O)OC(C)C`, `CC(C)CC=O` is lower in “activity change” value: -0.0599% for the first, -0.242% for the second.

Going from `OCC1CC2CC1C1CCC(CO)C21` (centres undefined) to `O=C=NC1CCC(CC2CCC(N=C=O)CC2)CC1` (centres undefined), the “activity change” value falls from 0.063% to -0.0211%.

Compared with `CCCCCCCCN(C)C`, `CC(C)CCCC(C)CCO` (centres undefined) is lower in “activity change” value: 0.127% for the first, 0.017% for the second.

First: Cc1ccc(C)o1
Second: CC(C)(C)c1ccc(S)cc1
The “activity change” value of the first is higher: 0.0608% for the first, -0.0036% for the second.

Compared with `CC(C)c1ccccc1C(C)C`, `NCc1ccccc1` is lower in “activity change” value: 0.0986% for the first, 0.0588% for the second.

Compared with `O=[N+]([O-])c1cc[n+]([O-])cc1`, `O=c1c2ccccc2nnn1CCl` is higher in “activity change” value: -0.0388% for the first, 0.0834% for the second.

Compared with `O=S(=O)(O)c1ccc(O)c2ncccc12`, `Cc1cc(NC(=O)C(=O)O)cc(C)c1Oc1ccc(O)c2c1CCC2` is lower in “activity change” value: 0.0868% for the first, 0.0029% for the second.

For `Cc1ccc(C(C)c2ccc(C)c(C)c2)cc1C`, the “activity change” value was -0.0441%.

Going from `CC[C@H](C)[C@H](N)C(=O)O` to `CCOc1cc(OCC)c(C(=O)CCC(=O)O)cc1OCC`, the “activity change” value rises from -0.0917% [at 46 µM] to 0.0366% [at 46 µM].

Going from `CC(=O)O[C@H]1C[C@@H]2CC[C@@H]3[C@H](CC[C@@]4(C)[C@H]3C[C@H]([N+]3(C)CCCCC3)[C@@H]4OC(C)=O)[C@@]2(C)C[C@@H]1N1CCCCC1` to `CC(C)(C)C(=O)OCOP(=O)(COCCn1cnc2c(N)ncnc21)OCOC(=O)C(C)(C)C`, the “activity change” value rises from -0.0141% [at 46 µM] to 0.487% [at 46 µM].

Going from `COc1ccc2[nH]c(S(=O)Cc3ncc(C)c(OC)c3C)nc2n1` (centres undefined) to `CNS(=O)(=O)Cc1ccc2[nH]cc(CCN(C)C)c2c1`, the “activity change” value falls from -0.0039% [at 46 µM] to -0.0383% [at 46 µM].

First: COc1ccccc1OC(=O)Oc1ccccc1OC
Second: Cc1c(Cn2ccnc2)c2ccccc2n1CCC(=O)O
The “activity change” value of the first is lower: 0.003% [at 46 µM] for the first, 0.0271% [at 46 µM] for the second.

In the case of `CCOC(=O)CC(=O)c1cc(F)c(Cl)nc1Cl`, the “activity change” value is reported as 0.0005% [at 95.7 µM].
